Source: PubChem BioAssay (NCATS)
Results filed as inconclusive are left out. Active and inactive are the calls of the source. The call rests on the fitted dose curve; in most records, active means well fitted curve in the direction sought with a large enough effect; inconclusive means small, poorly fitted or top-dose-only effect, or another doubt; inactive means no such curve, though single readings can be large; an effect the other way counts as inactive or inconclusive. Square brackets hold non-standard residues; d marks the D form. Peptide text beside a SMILES is read from it.

Tests used:
[1] = biological target: Cellular tumor antigen p53 (Homo sapiens) (UniProt P04637); assay: Primary qHTS for small molecule compounds that upregulate eGFP-tagged delta133p53alpha (in N-terminal) cells. (AID 2060322); conditions: NCI-H358 eGFP-delta133p53alpha fluorescence, 24 h; activation: active compounds read high;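 further: cells pre-induced with doxycycline then dosed without doxycycline; series mostly up to about 56 µM; 0% = DMSO vehicle and 100% = reference activator; nearly all actives have a fitted effect of over 75% in size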
Chain of Cellular tumor antigen p53 (Homo sapiens) (P04637 whole entry, looked up): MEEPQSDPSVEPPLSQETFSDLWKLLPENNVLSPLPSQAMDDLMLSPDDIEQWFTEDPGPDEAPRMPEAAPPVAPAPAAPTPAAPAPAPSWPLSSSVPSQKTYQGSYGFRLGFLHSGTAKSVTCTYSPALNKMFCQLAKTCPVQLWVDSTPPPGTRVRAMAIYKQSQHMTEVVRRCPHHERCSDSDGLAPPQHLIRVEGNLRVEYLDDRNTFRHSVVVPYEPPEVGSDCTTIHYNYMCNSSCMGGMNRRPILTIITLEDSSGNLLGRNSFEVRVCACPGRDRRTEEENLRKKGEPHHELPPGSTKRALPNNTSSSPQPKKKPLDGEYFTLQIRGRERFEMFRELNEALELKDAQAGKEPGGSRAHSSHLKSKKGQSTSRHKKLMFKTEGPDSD
Outline: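 NCI-H358 cells pre-induced 24 h with 10 ng/ml doxycycline for eGFP-delta133p53alpha, plated dox-free and exposed 24 h at 37C to titrated compounds. Fixed, Hoechst-stained; gated GFP peak intensity by laser scanning cytometry, normalized to DMSO (0%) and 57.5 uM 5-azacytidine (100%).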

[2] = biological target: Aldehyde dehydrogenase, mitochondrial (Homo sapiens) (UniProt P05091); assay: qHTS for Inhibitors of the Aldehyde Dehydrogenase Family (ALDH2) Primary screen (AID 2061308);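 further: plate controls were vehicle for no effect and reference inhibitor for full effect; nearly all actives have a fitted effect of over 55% in size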
[3] = biological target: Retinaldehyde dehydrogenase 3 (Homo sapiens) (UniProt P47895); assay: qHTS for Inhibitors of the Aldehyde Dehydrogenase Family (ALDH1A3) Primary screen (AID 2061315);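 further: plate controls were DMSO vehicle for no effect and reference inhibitor for full effect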

COc1cc(O)c2c(c1)C1=C[C@H](O)[C@@H](O)C[C@]1(C)OC2=O
inactive: activation [1] 1.53% | Potency [2] | Potency [3]

CC(=O)OC[C@@]12C(=O)C[C@@H](C)[C@]3(C[C@@H](c4ccoc4)OC3=O)[C@H]1CC[C@H](OC(C)=O)[C@]21CO1
inactive: activation [1] 27.5% | Potency [2] | Potency [3]

C/C=C(/C)C(=O)O[C@H]1[C@H](OC(=O)/C(C)=C\C)[C@@]23C(CC1(C)C)[C@]1(CCC4[C@@]5(C)CC[C@H](O[C@@H]6O[C@H](C(=O)O)[C@@H](O)[C@H](O[C@@H]7O[C@H](CO)[C@H](O)[C@H](O)[C@H]7O[C@@H]7O[C@@H](C)[C@H](O)[C@@H](O)[C@H]7O[C@@H]7OC[C@@H](O)[C@H](O)[C@H]7O)[C@H]6O[C@@H]6O[C@H](CO)[C@H](O)[C@H](O)[C@H]6O)C(C)(C)C5CC[C@@]4(C)[C@]1(C)C[C@H]2O)O[C@H]3O (stereo partly drawn)
inactive: activation [1] -8.93% | activity change, negative = inhibition [2] -1.6% [at 11.2 µM] | activity change, negative = inhibition [3] -5.71% [at 11.2 µM]

CCc1c(-c2ccccc2)c(-c2ccccc2)nn1-c1ccccc1-c1cccc(OCC(=O)O)c1
inactive: activation [1] 13% | Potency [2] | Potency [3]

CC(=O)N[C@H](Cc1ccc(O)cc1)C(=O)N[C@H](CCCN=C(N)N)C(=O)N[C@H](Cc1ccccc1)C(N)=O (Ac-[dY]-[dR]-[dF]-NH2)
inactive: activation [1] -15.7% | Potency [2] | Potency [3]

C=C(CCC1C(C)(O)CCC2C(C)(C)C(O)CCC12C)C(O)CO (stereo not drawn)
inactive: activation [1] -7.14% | Potency [2] | Potency [3]
